Screens as filed in PubChem BioAssay.
The list is not random: actives were taken first. Their share in the collection is about 1.3%.
RAD54 inh = inhibitors of human RAD54 branch migration, primary screen, biochemical, fluorescence, single point; DNA repair and recombination protein RAD54-like (Homo sapiens), Q92698; RAD54 Holliday junction branch migration, FAM/BHQ fluorescence; inhibition, % at 10.4 µM; 360,000 tested, 0.14% active; AID 602329, 2012;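 active = mean normalized replicate activity at least 40 and at least half of replicates scoring 40 or more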;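 note: 0% = median of neutral control wells and 100% = median of positive control wells; inhibitors cause a drop in the FAM fluorescence signal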
DNA FID counter = compounds displacing fluorescent DNA intercalator, primary screen, artefact control for HCV NS3 helicase inhibitor project, biochemical, FID fluorescence; DNA fluorescent intercalator displacement; inhibition, % at 7.9 µM; 290,000 tested, 0.17% active; in the data active = inhibition above about 37%;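 note: 0% = vehicle and 100% = reference compound; higher means more ethidium bromide displaced from hairpin DNA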
UBC13 polyUb = UBC13 polyubiquitin chain formation inhibitors, primary screen, biochemical, TR-FRET, uHTS; Ubiquitin-conjugating enzyme E2 N (Homo sapiens), P61088; inhibition, % at 20 µM; 330,000 tested, 0.47% active; AID 485273, 2010; in the data active = inhibition above about 45%, passing the limit was not always enough
Target sequence (P61088 whole entry, looked up): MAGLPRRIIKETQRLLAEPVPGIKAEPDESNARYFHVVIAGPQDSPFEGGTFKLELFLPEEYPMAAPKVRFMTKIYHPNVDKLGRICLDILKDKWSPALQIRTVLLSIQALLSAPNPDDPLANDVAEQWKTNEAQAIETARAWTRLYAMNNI
MIN6 prolif-1 = inducers of MIN6 beta-cell proliferation, primary screen, ATP luminescence, uHTS. MIN6 cells proliferation, ATPlite luminescence, 48 h; cells starved in 0.2% serum; 100% = growth in 10% serum. proliferation, % at 10 µM. 330,000 tested, 0.29% active. AID 2380, 2010;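 active = compounds whose signal lies at least 3.5 SD above the mean of all wells on their plate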;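 note: 0% = DMSO-treated cells in low-serum medium and 100% = 10% serum control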
PREPL inh = PREPL enzyme inhibitors, primary screen, biochemical, fluorescence polarization; recombinant PREPL, fluorescence polarization activity-based probe; inhibition, % at 5.96 µM; Prolyl endopeptidase-like (Homo sapiens), Q4J6C6; 320,000 tested, 0.68% active; in the data active = inhibition above about 43%;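 note: 0% = enzyme with DMSO and 100% = wells lacking enzyme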
RAD52 anneal inh = RAD52 DNA annealing inhibitors, primary screen, biochemical, FRET, single point, set 2; inhibition, % at 18.7 µM; recombinant RAD52 DNA annealing, FRET fluorescence; DNA repair protein RAD52 homolog (Homo sapiens), P43351; 360,000 tested, 0.46% active; AID 651710, 2012;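 active = every replicate showing at least 50% inhibition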
Target sequence (P43351 whole entry, looked up): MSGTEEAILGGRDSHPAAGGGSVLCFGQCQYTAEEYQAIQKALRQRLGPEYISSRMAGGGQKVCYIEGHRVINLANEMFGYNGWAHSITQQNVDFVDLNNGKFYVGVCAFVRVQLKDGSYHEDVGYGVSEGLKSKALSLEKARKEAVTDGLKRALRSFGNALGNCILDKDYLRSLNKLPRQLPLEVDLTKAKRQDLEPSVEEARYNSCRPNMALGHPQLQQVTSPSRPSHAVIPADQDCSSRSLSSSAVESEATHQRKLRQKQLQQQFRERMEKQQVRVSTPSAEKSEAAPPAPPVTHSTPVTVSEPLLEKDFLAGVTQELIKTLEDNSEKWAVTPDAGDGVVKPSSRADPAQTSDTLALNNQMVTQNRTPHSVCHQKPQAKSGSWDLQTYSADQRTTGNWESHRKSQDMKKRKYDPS
MIN6 prolif-2 = inducers of beta-cell proliferation in MIN6, confirmation, MIN6 cells, mouse | shares compounds with MIN6 prolif-1 | 920 tested, under 10 active | proliferation increase, % at 50 µM | ATPlite luminescence, 48 h; cells kept in 0.2% serum; scaled between 0.2% and 10% serum;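 active = proliferation increase above 40% at any of the four tested concentrations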
* marks the source's active call; other numbers are inactive results; · = no result given; ! = a repeat was not active.

SMILES	RAD54 inh	DNA FID counter	UBC13 polyUb	MIN6 prolif-1	PREPL inh	RAD52 anneal inh	MIN6 prolif-2
O=C(Nc1ccc(Cl)cc1)N1C[C@@H]2[C@H](c3ccccc31)[C@H](CO)N2CC1CCCCC1	-14.3	·	·	·	·	-33.4	·
N#C[C@H]1[C@H](c2ccccc2-c2ccccc2F)[C@@H](CO)N1C(=O)C1CC1	·	·	·	·	·	0.5	·
COC(C(=O)Nc1ccnn1C1CCN(Cc2ccc(C)s2)CC1)c1ccccc1 (stereo not given)	-4.6	-1.8	0.5	9.2*	6.0	-16.5	-2.7
COc1ccc(OC)c(C2=Nn3c(nnc3C3CCCCC3)SC2)c1	2.6	-27.9	8.5	9.3*	7.8	·	-6.3
CC1CN(Cc2ccccc2)c2ccccc2NC1=S (stereo not given)	-3.2	-5.1	8.9	0.0*	0.8	-9.0	-6.3
COc1ccccc1N(CC(O)CN1CCOCC1)S(=O)(=O)c1ccccc1 (stereo not given)	1.4	-3.3	7.5	19.4*	-3.7	-18.1	0.0
Cc1cccc(CS(=O)(=O)c2ncc(Cl)c(C(=O)Nc3c(C)cccc3C)n2)c1	-7.3	-37.4	-6.5	-6.9	1.4	-12.4	·
O=C(c1cccc([N+](=O)[O-])c1)N1CCCC(C(=O)N2CCc3ccccc3C2)C1 (stereo not given)	2.5	-29.6	0.7	6.0*	26.4	-9.2	-0.5
CC(=O)C1=C(O)C(=O)N(Cc2ccccc2)C1c1ccc(N(C)C)cc1 (stereo not given)	-3.7	-29.9	-9.0	6.1*	-2.0	-20.2	0.1
Cc1ccccc1S(=O)(=O)NCC[C@H]1CC[C@H](NS(=O)(=O)c2ccccc2C)[C@@H](CO)O1	0.8	·	·	·	·	-2.1	·
O=C(NCc1ccco1)C(c1ccco1)N(Cc1cccs1)C(=O)Cn1nnc2ccccc21 (stereo not given)	-0.7	-23.3	1.2	8.0*	-10.7	·	-0.4
CCOC(=O)c1c(C)[nH]c(C)c1C(=O)COC(=O)[C@@H](NC(=O)c1ccccc1OCC)C(C)C	-5.6	-36.8	10.2	7.4*	12.7	·	-5.5
CCCn1c(-c2nonc2N)nc2ccccc21	0.5	-7.6	9.2	9.0*	10.8	·	-0.6
COc1ccc(N(C(=O)CNC(=O)c2cccs2)C(C(=O)NC2CCCC2)c2ccncc2)cc1 (stereo not given)	3.0	-29.0	-3.5	7.3*	16.4	-6.6	0.0
Cc1cc(C)c2c(c1)/C(=N/NC(=O)c1cc(C)oc1C)CCC2	·	-9.6	0.0	0.0*	-4.5	-3.3	-1.0
CC(C)c1ccc(NC(=O)CCNS(=O)(=O)c2cccc3nsnc23)cc1	·	-7.8	-1.2	4.6*	3.8	·	-5.3
Cc1ccc(N(CC(=O)NCc2ccccn2)S(=O)(=O)c2ccccc2)cc1C	0.1	-38.2	7.6	9.0*	3.1	-4.3	2.3
CCN(CC)C(=O)CN1C(=O)C2CC=C(Cl)CC2C1=O (stereo not given)	-11.5	-0.1	8.9	6.9*	2.5	·	0.6
O=C(Nc1ccc(F)cc1)N1CC(=O)N2[C@H](C1)[C@H](c1ccc(C3=CCCC3)cc1)[C@@H]2CO	·	·	·	·	·	1.1	·
CC1(C)Cc2c(sc(NC(=O)c3ccc(S(=O)(=O)N4CCCCCC4)cc3)c2C(N)=O)C(C)(C)N1	2.1	31.1	19.0	-4.3	-1.9	-4.5	·
CN(C)CCCNC(=O)C[C@@H]1C=C[C@H](NC(=O)Cc2cccnc2)[C@@H](CO)O1	4.0	·	·	·	·	-0.1	·
COc1ccc(/C=N/NC(=O)c2cnccn2)cc1O	·	-7.6	-0.2	0.0*	0.0	·	0.3
CCN1CCN(c2ccc(S(=O)(=O)N3CCCCC3)cc2NC(=O)/C=C/c2ccc(F)cc2)CC1	-8.0	·	6.6	-7.1	14.8	4.9	·
Cc1cc(NC(=O)CSc2c3c(nc4ccccc24)CCC3)no1	-3.5	-12.4	21.0	16.1*	2.9	-11.7	-6.1
CNC[C@@H]1OCCCC[C@H](C)Oc2ccc(N(C)C)cc2C(=O)N([C@H](C)CO)C[C@@H]1C	-8.2	·	·	·	·	-54.8	·
SMILES	RAD54 inh	DNA FID counter	UBC13 polyUb	MIN6 prolif-1	PREPL inh	RAD52 anneal inh	MIN6 prolif-2
CN1C(=O)c2cc(NC(=O)c3cccc(F)c3)ccc2OC[C@@H]2O[C@@H](CC(=O)Nc3ccccc3)CC[C@H]21	-2.5	·	·	·	·	-16.9	·
CCCCNC(=O)C(OC(=O)c1ccccc1)c1ccco1 (stereo not given)	0.1	·	·	·	·	-44.0	·
Cn1c(=O)c2c(ncn2CC(=O)NC2CCCCC2)n(C)c1=O	2.4	-5.0	0.3	11.3*	9.5	-3.7	-3.3
Cc1cc2cc(CNC(=O)NC3CCCCC3)ccc2[nH]1	-3.5	-4.1	-1.2	1.0	14.9	·	·
C[C@@H]1CCCCO[C@@H](CN(C)S(=O)(=O)c2ccccc2)[C@H](C)CN([C@@H](C)CO)C(=O)c2cc(NS(C)(=O)=O)ccc2O1	-32.1	·	·	·	·	-9.0	·
C[C@@H]1CN([C@H](C)CO)C(=O)c2cc(C3=CCCC3)cnc2O[C@@H]1CN(C)C(=O)NC1CCCC1	-11.6	·	·	·	·	5.2	·
Cc1ccc(Nc2nc(NCC3CCCO3)nc(N)c2[N+](=O)[O-])cc1C (stereo not given)	7.9	2.8	-7.9	0.0*	-1.2	-15.5	-0.1
CN(C)CCCN(C(=O)CCc1ccccc1)c1nc2ccc(F)cc2s1	·	13.1	30.8	0.0	-80.4	·	·
CCOC(=O)C(=CNc1cccc(C)c1C)C(=O)OCC	·	-11.8	-9.4	0.1	7.6	2.5	·
COc1ccccc1S(=O)(=O)N[C@@H]1CC[C@H](CC(=O)N2CCCCC2)O[C@@H]1CO	-1.0	·	·	·	·	3.7	·
CC(C)(C)c1ccc(/C=N/NC(=S)NCc2ccccc2)cc1	·	-0.8	1.7	-5.2	3.8	-13.1	·
Cc1ccc(C(=O)OCC(=O)Nc2sccc2C(N)=O)cc1NC(=O)c1ccco1	-5.3	-15.9	0.9	6.1*	0.4	·	2.8
O=C1Nc2ccc(S(=O)(=O)N3CCCC3)c3ccc(S(=O)(=O)N4CCCC4)c1c23	0.2	-0.3	-7.2	9.2*	-7.8	·	4.6
NC(=O)c1[nH]cnc1N	-9.2	-7.2	-0.2	12.2*!	16.8	-10.4	-1.4
COc1ccc(CCn2c(=N)c(S(=O)(=O)c3ccc(C)cc3)cc3c(=O)n4ccccc4nc32)cc1	-0.1	-4.0	-5.2	13.3*	-0.3	-307.6	-2.7
CCCNC(=O)[C@H]1[C@H](CO)[C@H]2Cn3c(ccc(-c4cccc(OC)c4)c3=O)[C@H]2N1Cc1nccs1	·	·	·	·	·	-8.3	·
COCCNC(=O)C(c1ccc(F)cc1)N(Cc1cccs1)C(=O)CCC(=O)Nc1ccccn1 (stereo not given)	-3.4	-33.6	3.2	5.5*	-4.6	-8.1	-2.3
C[C@@H]1CCCCO[C@H](CN(C)C)[C@@H](C)CN([C@H](C)CO)C(=O)c2cc(NC(=O)Nc3ccc(C(F)(F)F)cc3)ccc2O1	-5.2	·	·	·	·	22.7	·
